Measurements taken from PubChem BioAssay AID488845 (National Center for Advancing Translational Sciences (NCATS), 2010).
Activity calls are given as the source filed them. Calls follow the shape of the dose curve; as a rule, active = well fitted curve in the direction sought with a large enough effect; inactive = no such curve, though single readings can be large or run the other way.

target: Lysosomal acid glucosylceramidase (Homo sapiens) (UniProt P04062); experiment: qHTS Assay for Inhibitors and Activators of N370S glucocerebrosidase as a Potential Chaperone Treatment of Gaucher Disease: Primary Screen Confirmation Using LC/MS; conditions: N370S GC spleen homogenate, 4MU-glucoside, LC/MS detection
Excerpt: NIH Chemical Genomics Center [NCGC] NIH Molecular Libraries Probe Production Centers Network [MLPCN] MLPCN Grant: MH086442-01 Assay Submitter (PI): Wei Zheng Glucocerebrosidase (GC) catalyzes the hydrolysis of beta-glucocerebroside to glucose and ceramide in lysosomes. Mutations in the glucocerebrosidase gene result in Gaucher disease, an autosomal recessive lysosomal storage disorder. Many of the mutations encountered in patients with Gaucher disease are missense alterations that may cause misfolding, decreased stability and/or mistrafficking of this lysosomal protein. […] These inhibitors include iminosugar analogs and three non-iminosugar inhibitors identified from a previous HTS of 62,000 compounds with the wild type recombinant enzyme. However, the enhancement of enzyme activity by the chaperone action of an enzyme inhibitor must be balanced against the direct inhibition of the enzyme. An enzyme activator could also function as a chaperone by binding to the enzyme and helping to correct its misfolding and mistrafficking. While activators for GC have not yet been identified, they may have better therapeutic potential than inhibitors. Therefore the discovery and development of chemical activators may provide a new strategy for the chaperone therapy. We have optimized a new assay using N370S mutant GC derived from the spleen of a Gaucher patient. […] In addition, the MLPCN compound library has expanded, which increases the chance of finding new and better probes. This assay uses liquid chromatography linked to a mass spectrometer to assess the ability of glucocerebrosidase in the spleen homogenate to cleave either 4-methylumbelliferyl-beta-D-glucopyranoside substrate or a labeled version of the natural substrate, glucosylceramide.
NCGC Assay Protocol Summary: This is a fluorogenic enzyme assay with 4-methylumbelliferyl-beta-D-glucopyranoside as the substrate and N370S glucocerebrosidase from human spleen homogenate as the enzyme preparation. Upon the hydrolysis of this fluorogenic substrate, the resulting product, […] which can be detected by a standard fluorescence plate reader. Data were normalized to the controls for basal activity (without enzyme) and 100% activity (with enzyme). The AC50 values were determined from concentration-response data modeled with the standard Hill equation. Assay buffer: 50 mM citric acid (titrated with potassium phosphate to pH 5.0), 100 mM potassium chloride, 10 mM sodium chloride, 1 mM magnesium chloride, 0.01% Tween-20. […] Compounds were monitored using fluorescence detection with an excitation wavelength of […]. […]

Sequence of Lysosomal acid glucosylceramidase (Homo sapiens) (P04062 whole entry N409S): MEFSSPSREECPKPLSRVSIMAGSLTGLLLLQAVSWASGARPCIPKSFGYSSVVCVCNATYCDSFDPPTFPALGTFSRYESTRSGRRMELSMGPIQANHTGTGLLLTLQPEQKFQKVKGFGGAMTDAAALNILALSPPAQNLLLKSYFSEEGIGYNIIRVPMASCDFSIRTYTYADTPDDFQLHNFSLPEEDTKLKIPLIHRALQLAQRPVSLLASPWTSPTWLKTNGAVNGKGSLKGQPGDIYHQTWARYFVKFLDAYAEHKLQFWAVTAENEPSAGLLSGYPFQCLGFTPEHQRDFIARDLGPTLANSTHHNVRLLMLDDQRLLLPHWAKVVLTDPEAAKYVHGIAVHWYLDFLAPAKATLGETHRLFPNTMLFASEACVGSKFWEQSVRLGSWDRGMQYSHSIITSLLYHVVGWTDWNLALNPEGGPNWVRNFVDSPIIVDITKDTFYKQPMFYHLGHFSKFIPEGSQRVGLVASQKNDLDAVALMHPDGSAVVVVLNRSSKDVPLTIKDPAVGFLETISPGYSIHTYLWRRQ

Potency, active:
Cc1cc(C)n2ncc(C(=O)Nc3ccc(C(F)(F)F)cc3)c2n1 1340 nM, Cc1cc(C)n2ncc(C(=O)Nc3ccc(Br)cc3)c2n1 1190 nM, O=C(Nc1ccccc1Sc1ccccc1)c1cnn2c1NC(=C1CC1)C=C2C(F)F 3000 nM, C#Cc1ccc(NC(=O)c2cnn3c(C)cc(C)nc23)cc1 3730 nM
